In PubChem BioAssay AID1159580 (chemical genetic matrix, 2015):
Where “and” joins values, the source holds several entries; their conditions need not be identical. Equal values may be shown once. Screen size: about 5,500 compounds; about 2,000 (36%) were called active. Another 18% or so got no clear call; they are omitted. Cut-off read from the data, not from the text of the source: active = normalized growth mostly below about 0.91 (no sharp cut-off); inconclusive = no clear call, values can overlap the other calls; inactive = mostly above about 0.92. The list shows a part of the results.

Assay: chemical genetic growth profiling, strain panel (AID 1159580);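 note: tested at 20 µM; growth read once vehicle control cultures reached saturation at 30 °C; 1 = growth at the plate median or of vehicle wells; lower values mean less growth of the strain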
Settings: S. cerevisiae deletion strains, growth OD
[1] = locus YGR078C, strain PAC10, active compounds read low
[2] = locus YGR229C, strain SMI1, active compounds read low
[3] = locus YJR075W, strain HOC1, active compounds read low
[4] = locus YAL013W, strain DEP1, active compounds read low
[5] = locus YBR229C, strain ROT2, active compounds read low
[6] = locus YDL101C, strain DUN1, active compounds read low
[7] = locus YDR150W, strain NUM1, active compounds read low
[8] = locus YEL061C, strain CIN8, active compounds read low
[9] = locus YHR030C, strain SLT2, active compounds read low
[10] = locus YJR043C, strain POL32, active compounds read low
[11] = locus YLR039C, strain RIC1, active compounds read low
[12] = locus YLR262C, strain YPT6, active compounds read low
[13] = locus YMR263W, strain SAP30, active compounds read low
[14] = locus YPL055C, strain LGE1, active compounds read low
[15] = locus YPL241C, strain CIN2, active compounds read low

Measured: normalized growth

NC1C=CC=C(C(=O)O)C1 (stereo not given)
inactive: locus YAL040C, strain CLN3, active compounds read low 0.969 | locus YCL061C, strain MRC1 (second series), active compounds read low 0.989 | locus YER002W, strain NOP16, active compounds read low 0.992 | [1] 1 | [2] 0.999 | [3] 0.994 | locus YNL175C, strain NOP13, active compounds read low 0.995 | locus YNL197C, strain WHI3, active compounds read low 0.979 | locus YNL224C, strain SQS1, active compounds read low 1 | locus YOR083W, strain WHI5 (second series), active compounds read low 0.986

Fc1cc2n[nH]nc2cc1Cl
inactive: [4] 1 | [5] 0.989 | [6] 0.97 | [7] 0.919 | [8] 0.992 | [1] 0.972 | [9] 0.977 | locus YHR087W, strain rtc3, active compounds read low 0.997 | [10] 0.997 | [3] 0.958 | [11] 1.06 | locus YLR058C, strain SHM2 (second series), active compounds read low 0.978 | locus YLR085C, strain ARP6, active compounds read low 0.94 | [12] 1.06 | locus YML094W, strain GIM5, active compounds read low 0.979 | locus YMR219W, strain ESC1, active compounds read low 0.985 | [13] 0.931 | locus YNL153C, strain GIM3, active compounds read low 0.995 | locus YNL298W, strain CLA4 (second series), active compounds read low 0.977 | locus YNL322C, strain KRE1, active compounds read low 0.974 | locus YNR030W, strain Alg12, active compounds read low 0.993 | [14] 0.931 | [15] 0.978 | locus YPR135W, strain CTF4, active compounds read low 0.945

CC(=O)O[C@H]1C[C@@H](OC(C)=O)C(C)(C)C2C[C@@H](OC(C)=O)[C@@]3(C)C4=CC(=O)O[C@@H](c5ccoc5)[C@]4(C)CCC3[C@]21C (stereo not given in full)
inactive: [4] 1.01 | locus YAL021C, strain ccr4, active compounds read low 1.02 | locus YAL026C, strain drs2, active compounds read low 1 | locus YAL030W, strain snc1, active compounds read low 0.998 | locus YBL061C, strain skt5, active compounds read low 0.997 | locus YBR009C, strain hhf1, active compounds read low 0.99 | locus YBR021W, strain FUR4, active compounds read low 0.993 | locus YBR023C, strain chs3, active compounds read low 0.982 | locus YBR171W, strain sec66, active compounds read low 1 | [5] 1 | locus YBR231C, strain swc5, active compounds read low 0.989 | locus YBR279W, strain paf1, active compounds read low 1 | locus YCL011C, strain gbp2, active compounds read low 1 | locus YCL016C, strain dcc1, active compounds read low 0.997 | locus YCL029C, strain bik1, active compounds read low 1 | locus YCL061C, strain MRC1, active compounds read low 0.994 | locus YCL069W, strain vba3, active compounds read low 1.01 | locus YCR088W, strain abp1, active compounds read low 0.999 | locus YDL005C, strain med2, active compounds read low 0.989 | locus YDL035C, strain GPR1, active compounds read low 1.01 | locus YDL040C, strain nat1, active compounds read low 0.983 | locus YDL074C, strain BRE1, active compounds read low 0.993 | [6] 1 | locus YDL185W, strain tfp1, active compounds read low 1.01 | locus YDL192W, strain arf1, active compounds read low 1 | locus YDR001C, strain nth1, active compounds read low 1 | locus YDR069C, strain doa4, active compounds read low 0.983 | locus YDR101C, strain arx1, active compounds read low 1 | locus YDR137W, strain rgp1, active compounds read low 0.998 | [7] 1.01 | locus YDR159W, strain sac3, active compounds read low 0.968 | locus YDR162C, strain NBP2, active compounds read low 1.03 | locus YDR195W, strain ref2 0.961 | locus YDR297W, strain sur2, active compounds read low 1 | locus YDR318W, strain mcm21, active compounds read low 1 | locus YDR334W, strain swr1, active compounds read low 0.997 | locus YDR335W, strain msn5, active compounds read low 1 | locus YDR388W, active compounds read low 0.999 | locus YDR392W, strain spt3, active compounds read low 0.963 | locus YDR502C, strain sam2, active compounds read low 0.98 | locus YEL003W, strain gim4, active compounds read low 1.01 | locus YEL037C, strain rad23, active compounds read low 1.02 | locus YEL061C, strain CIN8 (second series), active compounds read low 1 | [8] 0.997 | locus YER015W, strain faa2, active compounds read low 0.998 | locus YER016W, strain bim1, active compounds read low 0.991 | locus YER110C, active compounds read low 0.997 | locus YER111C, strain swi4, active compounds read low 1 | locus YER155C, strain BEM2 (second series), active compounds read low 0.975 | locus YER155C, strain BEM2, active compounds read low 0.995 | locus YER167W, strain BCK2, active compounds read low 1.01 | locus YFR010W, strain ubp6, active compounds read low 1.01 | locus YGL078C, strain dbp3, active compounds read low 1.01 | locus YGL086W, strain mad1, active compounds read low 0.985 | locus YGL167C, strain pmr1, active compounds read low 0.996 | locus YGL173C, strain kem1, active compounds read low 1 | locus YGL227W, strain vid30, active compounds read low 0.998 | locus YGL240W, strain doc1, active compounds read low 0.973 | locus YGL248W, strain PDE1, active compounds read low 1 | locus YGL253W, strain hxk2, active compounds read low 1.01 | [1] 1.01 | locus YGR135W, strain pre9, active compounds read low 0.992 | [2] 1.05 | locus YGR252W, strain gcn5, active compounds read low 0.922 | locus YHR013C, strain ard1, active compounds read low 0.987 | locus YHR027C, strain rpn1, active compounds read low 0.994 | [9] 1.01 and 0.97 | locus YHR079C, strain IRE1 (second series), active compounds read low 1 | locus YHR079C, strain IRE1, active compounds read low 0.982 | locus YHR094C, strain hxt1, active compounds read low 1 | locus YHR129C, strain ARP1, active compounds read low 1.01 | locus YHR142W, strain chs7, active compounds read low 1.03 | locus YHR200W, strain rpn10, active compounds read low 0.993 | locus YIL066C, strain RNR3, active compounds read low 1.01 | locus YIL073C, strain SPO22, active compounds read low 1.03 | locus YIL125W, strain kgd1, active compounds read low 0.995 | locus YIR030C, strain dcg1, active compounds read low 0.998 | locus YJL092W, strain hpr5, active compounds read low 1.01 | locus YJL095W, strain BCK1 (second series), active compounds read low 1 | locus YJL095W, strain BCK1, active compounds read low 1.01 and 0.953 | locus YJL115W, strain asf1, active compounds read low 0.999 | locus YJL129C, strain trk1, active compounds read low 1.01 | locus YJL134W, strain LCB3, active compounds read low 1.01 | locus YJL154C, strain vps35, active compounds read low 0.999 | locus YJL164C, strain tpk1, active compounds read low 1 | locus YJL166W, strain qcr8, active compounds read low 0.994 | locus YJL168C, strain set2, active compounds read low 0.994 | locus YJL187C, strain SWE1 (second series), active compounds read low 1.01 | locus YJL187C, strain SWE1, active compounds read low 0.997 | [10] 1.01 | locus YJR066W, strain TOR1, active compounds read low 0.941 | locus YKL009W, strain mrt4, active compounds read low 0.99 | locus YKL068W, active compounds read low 1.01 | locus YKL085W, strain MDH1 (second series), active compounds read low 0.991 | locus YKL085W, strain MDH1, active compounds read low 0.991 | locus YKL160W, strain elf1, active compounds read low 0.995 | locus YKR001C, strain vps1, active compounds read low 0.992 | locus YKR026C, strain gcn3, active compounds read low 1.01 | locus YKR091W, strain srl3, active compounds read low 1 | locus YLL001W, strain dnm1, active compounds read low 1.02 | locus YLL026W, active compounds read low 0.998 | locus YLL041C, strain sdh2, active compounds read low 1 | locus YLR027C, strain aat2, active compounds read low 0.982 | [11] 1.05 | locus YLR058C, strain SHM2, active compounds read low 1.01 | locus YLR102C, strain apc9, active compounds read low 0.989 | locus YLR113W, strain HOG1, active compounds read low 1.03 | locus YLR221C, strain rsa3, active compounds read low 0.989 | locus YLR258W, strain gsy2, active compounds read low 0.978 | locus YLR262C, strain YPT6 (second series), active compounds read low 0.983 | [12] 1.09 | locus YLR268W, strain sec22, active compounds read low 1.01 | locus YLR320W, strain mms22, active compounds read low 0.977 | locus YLR330W, strain CHS5, active compounds read low 1.01 | locus YLR342W, strain FKS1, active compounds read low 0.991 | locus YLR357W, strain rsc2, active compounds read low 0.994 | locus YLR370C, strain arc18, active compounds read low 1 | locus YLR371W, strain rom2, active compounds read low 0.995 | locus YLR384C, strain iki3, active compounds read low 0.977 | locus YLR418C, strain cdc73, active compounds read low 0.973 | locus YML016C, strain PPZ1, active compounds read low 1 | locus YML032C, strain rad52, active compounds read low 1 | locus YML120C, strain ndi1, active compounds read low 1 | locus YML124C, strain tub3, active compounds read low 0.998 | locus YMR058W, strain fet3, active compounds read low 1.02 | locus YMR078C, strain ctf18, active compounds read low 0.989 | locus YMR125W, strain sto1, active compounds read low 0.998 | locus YMR129W, active compounds read low 1.01 | locus YMR205C, strain PFK2, active compounds read low 1.01 | locus YMR223W, strain ubp8, active compounds read low 0.988 | locus YMR231W, strain pep5, active compounds read low 0.962 | [13] 1.01 | locus YMR307W, strain GAS1, active compounds read low 1.05 | locus YNL067W, strain RPL9B, active compounds read low 1.01 | locus YNL071W, strain lat1, active compounds read low 1.01 | locus YNL183C, strain NPR1, active compounds read low 0.961 | locus YNL209W, strain ssb2, active compounds read low 0.992 | locus YNL233W, strain BNI4, active compounds read low 1.02 | locus YNL248C, strain rpa49, active compounds read low 1 | locus YNL250W, strain rad50, active compounds read low 1.01 | locus YNL271C, strain bni1, active compounds read low 1 | locus YNL298W, strain CLA4, active compounds read low 0.995 | locus YNL307C, strain MCK1, active compounds read low 0.995 | locus YNL322C, strain KRE1 (second series), active compounds read low 0.992 | locus YNR049C, strain mso1, active compounds read low 1 | locus YNR052C, strain pop2, active compounds read low 0.995 | locus YOL006C, strain TOP1, active compounds read low 1 | locus YOL012C, strain htz1 0.751 | locus YOL147C, strain pex11, active compounds read low 0.996 | locus YOR001W, strain rrp6, active compounds read low 0.979 | locus YOR061W, strain CKA2, active compounds read low 1 | locus YOR069W, strain VPS5, active compounds read low 0.999 | locus YOR070C, strain gyp1, active compounds read low 1.01 | locus YOR080W, strain dia2, active compounds read low 0.981 | locus YOR083W, strain WHI5, active compounds read low 1.01 | locus YOR106W, strain vam3, active compounds read low 1 | locus YOR136W, strain idh2, active compounds read low 0.991 | locus YOR144C, strain elg1, active compounds read low 0.99 | locus YOR184W, strain ser1, active compounds read low 0.999 | locus YOR231W, strain MKK1, active compounds read low 0.978 | locus YOR265W, strain rbl2, active compounds read low 0.993 | locus YOR270C, strain vph1, active compounds read low 1.04 | locus YOR290C, strain snf2, active compounds read low 1 | locus YOR316C, strain cot1, active compounds read low 1 | locus YPL051W, strain arl3, active compounds read low 0.977 | [14] 1.01 | locus YPL078C, strain atp4, active compounds read low 1 | locus YPL106C, strain sse1, active compounds read low 0.975 | locus YPL240C, strain hsp82, active compounds read low 0.997 | [15] 1.01 | locus YPL256C, strain CLN2, active compounds read low 0.957 | locus YPR119W, strain clb2, active compounds read low 0.995 | locus YPR141C, strain kar3, active compounds read low 1.01 | locus YPR163C, strain tif3, active compounds read low 1 | locus YPR167C, strain met16, active compounds read low 0.995 | strain wtn01, active compounds read low 0.993
